Results as given in PubChem BioAssay (NCATS).
Records with an inconclusive call do not appear. The source made the active and inactive calls. Unless noted, the call rests on the fitted dose curve; in most records, active means well fitted curve in the direction sought with a large enough effect; inconclusive means small, poorly fitted or top-dose-only effect, or another doubt; inactive means no such curve, though single readings can be large; an effect the other way counts as inactive or inconclusive.

Assays:
[1] = AP1 Signaling Pathway (AID 357; active means well fitted curve in either direction with a large enough effect, not every such curve was filed as active;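 further: ME-180 reporter cells stimulated with EGF at its EC50 level; on the % scale 0 is the no-effect control and ±100 the full control effect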); settings: ME-180 AP-1-bla reporter, EGF-induced, beta-lactamase ratio, 5 h; at 38 µM (top of the series)
Method in brief: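 First, ME-180 AP-1-bla cells were cultured overnight at 37 °C in low-serum Opti-MEM. Next, titrated compounds with EC50 EGF were incubated 5 hours. Finally, CCF4 was added for 2.5 hours and the 460/530 nm ratio recorded.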

[2] = NFAT Signaling Pathway (AID 444; active means well fitted curve in either direction with a large enough effect, not every such curve was filed as active;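 further: carbachol stimulus at about its EC50 of 1 µM final; on the % scale 0 is the no-effect control and ±100 the full control effect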); settings: Jurkat NFAT-bla M1, carbachol, beta-lactamase ratio, 5 h; at 38 µM (top of the series)
Method in brief: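 Jurkat cells carrying an NFAT-driven β-lactamase reporter and co-transfected muscarinic M1 receptor were treated with compound plus carbachol (1 uM final, an EC50 level) for 5 h at 37 °C. CCF4 loading followed for 1 h at RT; 460/530 nm ratio gave %activity.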

[3] = Stat Signaling Pathway (AID 446; active means well fitted curve in either direction with a large enough effect, not every such curve was filed as active;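 further: ME-180 cervical cancer cells given 40 pM IL-6 alongside compound; SIE-controlled beta-lactamase reporter measured as 460/530 nm FRET emission ratio; on the % scale 0 is the no-effect control and ±100 the full control effect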); settings: ME-180 SIE beta-lactamase reporter, IL-6 stimulated, 5 h; at 38 µM (top of the series)
Method in brief: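 Screening format detects activators and inhibitors alike: ME-180 SIE-bla cells stimulated at 40 pM IL-6 for 5 hrs with compound, then dual-emission beta-lactamase read at 405 nm excitation.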

[4] = target: Glucocorticoid receptor (Homo sapiens) (UniProt P04150); experiment: GR-GFP Redistribution (AID 450;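 active means compounds whose dose series gives a full or clear partial fitted curve of increased nuclear translocation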; further: potency means the concentration at half of the fitted maximal effect); settings: U2OS GR-GFP nuclear translocation, laser cytometry, 2 h
Sequence of Glucocorticoid receptor (Homo sapiens) (P04150 whole entry, looked up, the tested form may be a part): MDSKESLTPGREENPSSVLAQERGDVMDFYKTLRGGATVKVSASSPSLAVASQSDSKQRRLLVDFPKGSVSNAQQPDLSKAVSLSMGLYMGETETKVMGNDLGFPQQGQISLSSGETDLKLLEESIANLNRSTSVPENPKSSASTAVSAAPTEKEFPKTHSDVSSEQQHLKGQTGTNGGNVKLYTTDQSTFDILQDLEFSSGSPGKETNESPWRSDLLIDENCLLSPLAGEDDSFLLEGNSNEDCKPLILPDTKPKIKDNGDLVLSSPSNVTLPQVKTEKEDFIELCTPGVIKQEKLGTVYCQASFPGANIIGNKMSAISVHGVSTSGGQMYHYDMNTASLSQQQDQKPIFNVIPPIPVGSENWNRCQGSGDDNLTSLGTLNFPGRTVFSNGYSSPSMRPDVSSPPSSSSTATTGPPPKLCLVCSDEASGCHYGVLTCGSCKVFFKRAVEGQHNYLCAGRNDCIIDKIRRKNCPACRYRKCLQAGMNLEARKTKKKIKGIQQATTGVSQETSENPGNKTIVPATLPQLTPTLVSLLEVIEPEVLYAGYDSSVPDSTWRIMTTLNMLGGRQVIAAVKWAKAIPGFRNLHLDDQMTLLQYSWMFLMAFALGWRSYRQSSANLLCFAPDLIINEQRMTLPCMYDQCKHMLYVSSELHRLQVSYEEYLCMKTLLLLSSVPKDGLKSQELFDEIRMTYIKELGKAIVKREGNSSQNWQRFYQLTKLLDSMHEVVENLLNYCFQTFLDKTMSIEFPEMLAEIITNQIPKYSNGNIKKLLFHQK

[5] = target: Glucocorticoid receptor (Homo sapiens) (UniProt P04150); experiment: GR-EFC Redistribution (AID 451; calls by dose curve; further: potency means the concentration at half of the fitted maximal effect); settings: CHO-K1 GR-EFC translocation, beta-gal luminescence, 2 h
Method in brief: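 CHO-K1 cells stably expressing nuclear-localized β-gal enzyme acceptor and GR fused C-terminally to the enzyme donor fragment; ligand-driven nuclear translocation restores β-gal by complementation. Compounds titrated up to 46 uM final, 2 h at 37 °C; luminescence read.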

[6] = target: 3',5'-cyclic-AMP phosphodiesterase 4B (Homo sapiens) (UniProt Q07343); experiment: qHTS Assay for Inhibitors of PDE-IV (AID 607; active means well fitted activation curve with a large enough effect in the main read-out, with a control signal flat, not every such curve was filed as active; further: % of control where 0% means no effect); settings: HEK293 ACTOne CNG channel cells, membrane potential fluorescence; series mostly up to 22.9 µM
Sequence of 3',5'-cyclic-AMP phosphodiesterase 4B (Homo sapiens) (Q07343 whole entry, looked up): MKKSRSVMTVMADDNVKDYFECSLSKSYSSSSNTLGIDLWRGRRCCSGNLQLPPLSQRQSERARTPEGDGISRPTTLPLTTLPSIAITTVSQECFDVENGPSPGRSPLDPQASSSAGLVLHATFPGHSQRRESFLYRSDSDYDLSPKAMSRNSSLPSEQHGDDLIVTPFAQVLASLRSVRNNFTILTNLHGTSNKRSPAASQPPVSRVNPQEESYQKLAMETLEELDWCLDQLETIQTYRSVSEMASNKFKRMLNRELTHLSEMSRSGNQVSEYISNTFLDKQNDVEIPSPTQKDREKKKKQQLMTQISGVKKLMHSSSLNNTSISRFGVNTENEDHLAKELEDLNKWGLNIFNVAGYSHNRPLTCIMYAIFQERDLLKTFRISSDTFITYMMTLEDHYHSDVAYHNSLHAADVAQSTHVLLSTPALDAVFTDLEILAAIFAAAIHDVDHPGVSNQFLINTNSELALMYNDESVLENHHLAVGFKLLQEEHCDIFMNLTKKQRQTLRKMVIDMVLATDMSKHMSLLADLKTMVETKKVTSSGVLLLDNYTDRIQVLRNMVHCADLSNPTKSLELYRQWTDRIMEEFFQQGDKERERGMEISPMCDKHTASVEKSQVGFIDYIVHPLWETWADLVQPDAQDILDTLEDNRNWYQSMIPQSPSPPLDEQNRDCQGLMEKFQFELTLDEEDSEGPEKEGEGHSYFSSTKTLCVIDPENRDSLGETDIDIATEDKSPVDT
Method in brief: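 The readout is membrane depolarisation from a cAMP-sensing CNG channel, detected with a potential dye at ex 535/em 590. Cells were HEK293-derived (endogenous PDE-IV) at 1000 cells/well, titrated up to 22.9 uM final.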

[7] = target: Guanine nucleotide-binding protein G(i) subunit alpha-1 (Homo sapiens) (UniProt P63096); experiment: qHTS Assay for Inhibitors of RGS12 GoLoco Motif Activity (Green Fluorophore) (AID 879); settings: Galphai1/FITC-RGS12 GoLoco peptide, fluorescence polarization; series mostly up to 57.1 µM;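 further: 0% = labeled peptide with Gαi1 and full inhibition = labeled peptide alone without protein; negative values mean loss of peptide binding seen as reduced polarization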
Sequence of Guanine nucleotide-binding protein G(i) subunit alpha-1 (Homo sapiens) (P63096 whole entry, looked up): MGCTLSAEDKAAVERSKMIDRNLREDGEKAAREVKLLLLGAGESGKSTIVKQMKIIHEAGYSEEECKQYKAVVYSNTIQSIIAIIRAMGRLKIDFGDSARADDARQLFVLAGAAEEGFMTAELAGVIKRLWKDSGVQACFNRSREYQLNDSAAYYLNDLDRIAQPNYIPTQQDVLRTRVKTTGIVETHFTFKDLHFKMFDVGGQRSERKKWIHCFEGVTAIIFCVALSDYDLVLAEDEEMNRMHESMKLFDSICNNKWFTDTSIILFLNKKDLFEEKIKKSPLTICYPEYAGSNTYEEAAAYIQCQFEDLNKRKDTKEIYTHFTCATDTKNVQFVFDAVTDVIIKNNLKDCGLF
Method in brief: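 Fluorescence polarization assay: 50 nM Gαi1 with 10 nM FITC-labeled RGS12 GoLoco peptide in 10 mM Tris pH 7.5, 150 mM NaCl, 0.1 mM GDP, 0.05% NP40, 10 min at room temperature with compound.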

[8] = target: Cytochrome P450 2C9 (Homo sapiens) (UniProt P11712); experiment: qHTS Assay for Inhibitors and Substrates of Cytochrome P450 2C9 (AID 883); settings: recombinant CYP2C9, luciferin-H luminescence, 60 min; series mostly up to 57.1 µM; further: potency means the concentration at half of the fitted maximal effect; nearly all actives have a fitted effect of over 60% in size
Method in brief: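 CYP2C9 deoxyluciferin hydroxylation, 37C, 60 min with NADPH regeneration; 10nM enzyme, 100uM Luciferin-H (KM). Glo detection reagent stopped reaction; luminescence normalized to sulphaphenazole (57uM) full inhibition.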

[9] = qHTS Assay for Identification of Small Molecule Agonists for Thrombopoietin (TPO) Signaling Pathway (AID 917); settings: TPO signaling pathway reporter cells, agonist qHTS, stimulated with TPO at its EC50; series mostly up to 38.5 µM; further: on the % scale 0 is the no-effect control and ±100 the full control effect
Method in brief: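 Murine Ba/F3 cells expressing human TPO receptor and GPIIb-promoter luciferase, IL-3-starved overnight, given compound plus TPO at 26 pM (EC50). After 24 h at 37 C, 5% CO2, luminescence read.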

[10] = target: Muscarinic acetylcholine receptor M1 (Rattus norvegicus) (UniProt P08482); experiment: qHTS Assay for Antagonists of Acetylcholine Muscarinic M1 Receptor: Measurement of IP-One Response (AID 944); settings: CHO-M1 cells, IP-One HTRF, antagonist mode; series mostly up to 46.1 µM; further: nearly all actives have a fitted effect of over 75% in size
Sequence of Muscarinic acetylcholine receptor M1 (Rattus norvegicus) (P08482 whole entry, looked up): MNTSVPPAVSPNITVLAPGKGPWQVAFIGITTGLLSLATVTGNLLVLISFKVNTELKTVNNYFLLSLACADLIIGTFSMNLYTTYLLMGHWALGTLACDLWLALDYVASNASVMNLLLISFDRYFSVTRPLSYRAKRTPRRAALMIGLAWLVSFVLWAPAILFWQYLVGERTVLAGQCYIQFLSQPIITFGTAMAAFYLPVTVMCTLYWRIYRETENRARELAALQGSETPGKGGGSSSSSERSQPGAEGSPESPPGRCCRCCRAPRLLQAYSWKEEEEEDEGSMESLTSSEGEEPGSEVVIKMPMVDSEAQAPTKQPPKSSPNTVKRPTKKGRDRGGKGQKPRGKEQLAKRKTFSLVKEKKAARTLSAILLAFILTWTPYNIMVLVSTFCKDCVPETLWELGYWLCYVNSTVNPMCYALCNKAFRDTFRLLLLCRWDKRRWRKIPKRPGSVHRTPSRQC
Method in brief: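 CHO cells expressing rat M1 receptor, recovered overnight, were pre-incubated 10 min with compound, then stimulated 30 min with carbachol at EC80 (200 nM) in LiCl-containing buffer, pH 7.4. IP1 accumulation was read by HTRF (620/665 nm).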

[11] = target: Pyruvate kinase (Leishmania mexicana) (UniProt Q27686); experiment: qHTS Validation Assay for Inhibitors of Leishmania Mexicana Pyruvate Kinase (AID 945);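 further: 0% = DMSO only neutral control wells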; settings: purified L. mexicana pyruvate kinase, enzyme activity, E451W mutant enzyme; series mostly up to 57.5 µM
Sequence of Pyruvate kinase (Leishmania mexicana) (Q27686 2-499 E452W): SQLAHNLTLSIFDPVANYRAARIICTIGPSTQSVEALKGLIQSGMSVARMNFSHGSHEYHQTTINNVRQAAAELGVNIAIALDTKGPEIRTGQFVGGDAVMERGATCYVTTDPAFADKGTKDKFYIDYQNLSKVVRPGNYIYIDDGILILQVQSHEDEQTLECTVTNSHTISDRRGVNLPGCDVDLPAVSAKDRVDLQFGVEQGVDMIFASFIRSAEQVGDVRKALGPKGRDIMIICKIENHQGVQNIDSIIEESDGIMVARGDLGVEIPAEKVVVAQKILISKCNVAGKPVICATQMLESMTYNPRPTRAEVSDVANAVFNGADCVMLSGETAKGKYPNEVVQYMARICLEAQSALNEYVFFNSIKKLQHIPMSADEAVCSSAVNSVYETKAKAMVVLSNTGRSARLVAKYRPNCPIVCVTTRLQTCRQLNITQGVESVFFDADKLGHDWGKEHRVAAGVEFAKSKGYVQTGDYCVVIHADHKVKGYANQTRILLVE
Method in brief: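 An endpoint luciferase assay: 0.2 nM LmPYK E451W turns over 0.5 mM PEP with 0.1 mM ADP for 1 h at room temperature, pH 7.2, before PKLight addition. Values are normalized to DMSO-only wells.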

[12] = Validation screen for small molecules that induce DNA re-replication in MCF 10A normal breast cells (AID 463097); settings: MCF 10A cells, DNA re-replication phenotype imaging; series mostly up to 46.1 µM; further: 0% is about no effect; nearly all actives have a fitted effect of over 60% in size
Method in brief: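 MCF 10A cells exposed to compound 48 hr at 37 C, 5% CO2, then Hoechst-stained 40 min. Laser-scanning imaging of nuclear DNA content (405 nm ex, 500-530 nm em); re-replication scored as rise in nuclei with elevated fluorescence intensity.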

[13] = Quantitative high throughput screen for delayed death inhibitors of the malarial parasite plastid, 96 hour incubation (AID 488745); settings: Plasmodium falciparum growth; series mostly up to 28.7 µM; further: on the % scale 0 is the no-effect control and ±100 the full control effect; nearly all actives have a fitted effect of over 70% in size
Method in brief: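 P. falciparum carrying an integrated firefly luciferase reporter, grown in erythrocytes (2% hematocrit, 0.1% parasitemia final) in RPMI 1640/0.5% Albumax, was exposed to compound for 96 h (two generations) at 37 C, 5% CO2. Luminescence decrease indicated growth inhibition.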

[14] = target: M-phase phosphoprotein 8 (Homo sapiens) (UniProt Q99549); experiment: qHTS Validation Assay for Inhibitors for MPP8 Chromodomain Interactions with Methylated Histone Tails (AID 488949); settings: AlphaScreen MPP8 binding to H3K9me3 peptide; series mostly up to 114 µM; further: potency means the concentration at half of the fitted maximal effect; nearly all actives have a fitted effect of over 55% in size
Sequence of M-phase phosphoprotein 8 (Homo sapiens) (Q99549 whole entry, looked up): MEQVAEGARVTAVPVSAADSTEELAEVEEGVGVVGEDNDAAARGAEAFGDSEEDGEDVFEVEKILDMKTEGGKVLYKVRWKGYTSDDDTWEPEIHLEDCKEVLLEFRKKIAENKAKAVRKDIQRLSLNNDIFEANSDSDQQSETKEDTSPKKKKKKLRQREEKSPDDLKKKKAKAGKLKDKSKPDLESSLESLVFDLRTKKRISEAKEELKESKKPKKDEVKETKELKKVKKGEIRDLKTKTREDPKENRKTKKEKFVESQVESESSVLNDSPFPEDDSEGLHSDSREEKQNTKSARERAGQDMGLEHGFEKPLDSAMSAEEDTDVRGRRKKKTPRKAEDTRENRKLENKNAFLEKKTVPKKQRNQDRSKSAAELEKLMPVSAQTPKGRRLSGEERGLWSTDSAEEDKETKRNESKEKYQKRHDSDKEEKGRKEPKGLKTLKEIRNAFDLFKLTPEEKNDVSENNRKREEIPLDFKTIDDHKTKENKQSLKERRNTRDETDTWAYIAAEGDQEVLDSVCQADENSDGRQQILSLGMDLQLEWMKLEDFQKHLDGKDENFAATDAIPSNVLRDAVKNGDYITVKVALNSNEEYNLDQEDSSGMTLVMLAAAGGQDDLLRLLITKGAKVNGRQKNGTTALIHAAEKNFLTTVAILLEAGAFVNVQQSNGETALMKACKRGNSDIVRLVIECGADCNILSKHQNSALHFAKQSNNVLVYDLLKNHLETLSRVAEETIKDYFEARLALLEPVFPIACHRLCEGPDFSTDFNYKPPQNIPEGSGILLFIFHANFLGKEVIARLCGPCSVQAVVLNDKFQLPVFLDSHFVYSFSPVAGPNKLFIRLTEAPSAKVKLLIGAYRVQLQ
Method in brief: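 MPP8 (50 nM) was pre-bound to 50 nM biotinylated H3(1-18)K9me3 peptide in PBS pH 7.4 with 0.01% Tween-20. Compounds were then added for 30 min at room temperature, and complex disruption was read by AlphaScreen with streptavidin donor and nickel-chelate acceptor beads.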

[15] = target: Transient receptor potential cation channel subfamily V member 1 (Homo sapiens) (UniProt Q8NER1); experiment: HTS Assay for Compounds that Act as Enhancers of the Vanilloid Receptor 1 (AID 488979); settings: TRPV1-expressing cells, enhancer of channel activity, stimulated with capsaicin at EC20; series mostly up to 41.7 µM; further: 0% is about no effect
Sequence of Transient receptor potential cation channel subfamily V member 1 (Homo sapiens) (Q8NER1 whole entry, looked up): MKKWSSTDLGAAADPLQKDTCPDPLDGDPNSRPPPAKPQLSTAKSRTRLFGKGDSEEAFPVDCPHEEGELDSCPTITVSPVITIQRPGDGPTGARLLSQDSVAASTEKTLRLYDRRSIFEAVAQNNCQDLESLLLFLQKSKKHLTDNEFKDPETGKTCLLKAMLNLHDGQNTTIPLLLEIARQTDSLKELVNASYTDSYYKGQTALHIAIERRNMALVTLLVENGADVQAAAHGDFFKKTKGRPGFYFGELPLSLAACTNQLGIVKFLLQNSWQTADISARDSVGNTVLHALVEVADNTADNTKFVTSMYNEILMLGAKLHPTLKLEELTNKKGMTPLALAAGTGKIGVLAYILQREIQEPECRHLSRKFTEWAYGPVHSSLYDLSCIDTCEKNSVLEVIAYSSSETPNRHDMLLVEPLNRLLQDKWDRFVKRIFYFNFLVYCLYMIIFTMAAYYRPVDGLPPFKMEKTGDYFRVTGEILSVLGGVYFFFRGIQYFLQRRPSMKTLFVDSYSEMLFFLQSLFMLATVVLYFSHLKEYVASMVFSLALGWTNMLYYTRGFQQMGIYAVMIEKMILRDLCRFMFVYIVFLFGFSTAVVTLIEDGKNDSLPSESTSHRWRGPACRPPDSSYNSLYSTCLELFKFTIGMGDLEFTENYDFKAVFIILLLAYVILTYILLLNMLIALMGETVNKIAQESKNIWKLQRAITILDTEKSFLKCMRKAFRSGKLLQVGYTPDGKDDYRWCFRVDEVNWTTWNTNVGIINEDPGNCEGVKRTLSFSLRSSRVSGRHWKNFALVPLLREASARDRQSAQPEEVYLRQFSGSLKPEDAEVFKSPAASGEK
Method in brief: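 TRPV1-expressing cells loaded with Fluo-8 calcium dye; compounds added and calcium influx read kinetically for 3 min (agonist phase), then capsaicin at EC20 added and read 2 min more for enhancement. Fluorescence ex 480/em 520 nm.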

[16] = target: Thyrotropin receptor (Homo sapiens) (UniProt P16473); experiment: qHTS Assay for Antagonists of the Thyroid Stimulating Hormone Receptor (AID 488980); settings: TSHR-expressing cells, cAMP antagonist read-out; series mostly up to 57.5 µM; further: 0% is about no effect
Method in brief: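 TSHR-transfected HEK293 cells (2000/well) in HEPES-buffered HBSS with 70 uM RO 20-1724 were stimulated with 4 nM TSH (EC80, final) in the presence of compound. cAMP was measured by HTRF competition after lysis and 30 min at RT.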

[17] = target: Thyrotropin-releasing hormone receptor (Homo sapiens) (UniProt P34981); experiment: qHTS for Small Molecule Agonists and Allosteric Enhancers of Human TRH Receptor: Validation Screen for Agonists (AID 493127;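 active means calcium activation more than 3 SD above the typical response in the agonist read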;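 further: intracellular calcium rise by fluo-8 fluorescence before TRH EC20 addition; 0% is about no effect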); settings: TRH receptor agonist cell assay; at 2 µM; active compounds read high
Method in brief: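 TRHR-expressing cells were plated overnight in serum-containing medium, then loaded with fluo-8 calcium dye at room temperature for 30 min–1.5 h. After a 10 s baseline, compound was pin-transferred and calcium fluorescence (ex 480/em 530) read kinetically for agonist response.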

[18] = target: Galactokinase (Homo sapiens) (UniProt P51570); experiment: qHTS Validation Assay for Inhibitors of Human Galactokinase (GALK) (AID 493189); settings: purified human GALK enzyme activity, qHTS 7-point titration; series mostly up to 57.5 µM; further: 0% is about no effect
Method in brief: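 GALK (5 nM) with 35 uM ATP and 100 uM galactose in HEPES pH 8.0 with MgCl2, NaCl, DTT and BSA. Reaction ran 1 h at room temperature. Residual ATP read by Kinase-Glo Plus luminescence.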

[19] = Validation screen for small molecules that induce DNA re-replication in SW480 colon adenocarcinoma cells (AID 504364); settings: DNA re-replication phenotype (high-content imaging); series mostly up to 46.1 µM; further: 0% is about no effect
Method in brief: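 SW480 cells seeded at 250 per well were exposed to compound or DMSO for 48 hr at 37 C, 5% CO2, then stained with Hoechst for 40 min. DNA content per nucleus was imaged (405 nm ex, 500-530 nm em).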

[20] = target: DNA dC->dU-editing enzyme APOBEC-3G (Homo sapiens) (UniProt Q9HC16); experiment: qHTS for inhibitors of Vif-A3G interactions: Validation (AID 588379); settings: Vif-A3G protein interaction assay; series mostly up to 46.1 µM; further: 0% is about no effect
Sequence of DNA dC->dU-editing enzyme APOBEC-3G (Homo sapiens) (Q9HC16 whole entry, looked up): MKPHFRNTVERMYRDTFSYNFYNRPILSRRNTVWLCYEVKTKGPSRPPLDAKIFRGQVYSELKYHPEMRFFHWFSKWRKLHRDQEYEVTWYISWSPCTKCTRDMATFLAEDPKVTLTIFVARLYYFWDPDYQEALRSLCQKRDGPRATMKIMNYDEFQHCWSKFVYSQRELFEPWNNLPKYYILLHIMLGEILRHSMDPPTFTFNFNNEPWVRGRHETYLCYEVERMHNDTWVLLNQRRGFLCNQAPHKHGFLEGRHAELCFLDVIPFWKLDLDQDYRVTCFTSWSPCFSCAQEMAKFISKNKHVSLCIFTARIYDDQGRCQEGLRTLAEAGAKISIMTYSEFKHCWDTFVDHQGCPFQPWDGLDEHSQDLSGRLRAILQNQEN
Method in brief: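 HeLa cells stably expressing Vif and A3G-eYFP, 700 cells/well, incubated overnight at 37 deg C, then exposed to compound overnight at 37 deg C. Inhibition of Vif-mediated degradation read as increased yellow fluorescence (Ex 488/Em 500-530) by laser-scanning cytometry.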

O=C(Nc1cc(C(=O)Nc2ccc(S(=O)(=O)O)cc2S(=O)(=O)O)cc(C(=O)Nc2ccc(S(=O)(=O)O)cc2S(=O)(=O)O)c1)Nc1cc(C(=O)Nc2ccc(S(=O)(=O)O)cc2S(=O)(=O)O)cc(C(=O)Nc2ccc(S(=O)(=O)O)cc2S(=O)(=O)O)c1
active: activity, negative = inhibition [3] -91.7% | Potency [8] 7.94 µM | Potency [14] 6.31 µM
inactive: activity change, negative = inhibition [1] 5.96% | activity change, negative = inhibition [2] 1.34% | Potency [4] > 46 µM | Potency [5] > 46 µM | Potency [6] | outcome [7] | Potency [9] | Potency [10] | Potency [11] | Potency [12] | Potency [13] | outcome [15] | outcome [16] | activation [17] 0.312% | outcome [18] | outcome [19] | Potency [20]
